Compound activity deposited in PubChem BioAssay by National Center for Advancing Translational Sciences (NCATS).
Sampled rows, rich in hits. Any-hit rate of the full collection: about 2.3%.
Nrf2 activator: qHTS of Nrf2 Activators; AREc32 ARE-luciferase reporter (MCF7-derived line), luminescence, 24 h; Potency, µM (doses to about 46.1 µM), inactives show at the highest dose activation, most hits filed as activators; 410,000 tested, 0.31% active; AID 624171, 2012; also: potency is read from the fitted curve at half-maximal effect; % of control where 0% means no effect; nearly all actives have a fitted effect of over 65% in size
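AREc32_Fluc, 1000 cells/well, OPTI-MEM + 5% FBS, o/n 37 deg C 5% CO2; 23 nL cpd by pin tool, 24 hr; Steady-Glo 30 min RT, luminescence.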
miR-21 act: qHTS Assay for Modulators of miRNAs and/orActivators of miR-21; HeLa miR-21 FLuc reporter, luciferase, 48 h; AID 2288, 2010; 340,000 tested, under 10 active; Potency, µM (top dose mostly 38.3 µM), for the others: top-dose activity change, positive = activation, usual class: activators;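 also: % of control where 0% means no effect; miR-21 action dims this reporter so a rising signal means less miR-21 action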
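HeLa cells stably expressing CMV-driven firefly luciferase with a downstream miR-21 binding sequence, endogenously expressing miR-21, were treated with titrations (up to about 40uM final) for 48 hours at 37 degree Celsius. Luciferase luminescence was read after lysis.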
Nrf2 inh: Nrf2 qHTS screen for inhibitors | Potency, µM (top dose mostly 46 µM), without a hit: at the highest dose activity change, negative = inhibition, hits mostly inhibitors | A549 ARE-Fluc reporter, luciferase luminescence, 18-24 h | 360,000 tested, 2.1% active; also: potency is read from the fitted curve at half-maximal effect; % is scaled to controls: 0 for no effect and ±100 for the full control effect; nearly all actives have a fitted effect of over 60% in size
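A549 ARE_Fluc cells (5000/well, 5% FBS OPTI-MEM) pre-incubated 2 h, then treated with compounds 18-24 h at 37C/5% CO2 in concentration-response. CellTiter-Fluor viability read first; BugLite luciferase luminescence after 15 min at room temperature gives Nrf2 activity.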
Mito fusion yeast: qHTS Assay for Small Molecule Inhibitors of Mitochondrial Division or Activators of Mitochondrial Fusion. S. cerevisiae fusion-defective mutant growth rescue, CellTiterGlo 48 h. Potency, µM (top dose mostly 46.1 µM), inactives show at the top dose growth rescue (activation), most hits filed as activators. 320,000 tested, 0.23% active. AID 485298, 2010; also: potency is read from the fitted curve at half-maximal effect; % of control where 0% means no effect; nearly all actives have a fitted effect of over 45% in size
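Compounds are tested for their ability to restore growth of mitochondrial fusion-defective yeast strains at non-permissive 37C in YPEG medium over 48 hours. Viability is quantified by luciferase luminescence.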
A549 tox-1: Nrf2 qHTS screen for inhibitors: counterscreen for cytotoxicity. A549 ARE-Fluc cells, CellTiter-Fluor viability, 18-24 h. Potency, µM (highest dose often 46 µM), without a hit: top-dose activity change, negative = cytotoxicity, usual class: inhibitors. 390,000 tested, 0.16% active. AID 504648, 2011; also: potency is read from the fitted curve at half-maximal effect; % is scaled to controls: 0 for no effect and ±100 for the full control effect
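A549 ARE_Fluc cells in 5% FBS OPTI-MEM were exposed to compounds in concentration-response for 18-24 h at 37 deg C. Viability was read by CellTiter-Fluor fluorescence (Ex 405/Em 525) after 30 min, before the luciferase read.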
FLuc enzyme inh: Nrf2 qHTS screen for inhibitors: Purified Fluc Biochemical Counterscreen for Hit Validation; purified firefly luciferase, luminescence inhibition; 1,400 tested, 4% active; shares compounds with Nrf2 inh; Potency, µM (top dose mostly 57.5 µM), without a hit: top-dose activity change, negative = inhibition, usual class: inhibitors; also: potency is read from the fitted curve at half-maximal effect; % is scaled to controls: 0 for no effect and ±100 for the full control effect; nearly all actives have a fitted effect of over 65% in size
Target sequence (P08659 whole entry, looked up): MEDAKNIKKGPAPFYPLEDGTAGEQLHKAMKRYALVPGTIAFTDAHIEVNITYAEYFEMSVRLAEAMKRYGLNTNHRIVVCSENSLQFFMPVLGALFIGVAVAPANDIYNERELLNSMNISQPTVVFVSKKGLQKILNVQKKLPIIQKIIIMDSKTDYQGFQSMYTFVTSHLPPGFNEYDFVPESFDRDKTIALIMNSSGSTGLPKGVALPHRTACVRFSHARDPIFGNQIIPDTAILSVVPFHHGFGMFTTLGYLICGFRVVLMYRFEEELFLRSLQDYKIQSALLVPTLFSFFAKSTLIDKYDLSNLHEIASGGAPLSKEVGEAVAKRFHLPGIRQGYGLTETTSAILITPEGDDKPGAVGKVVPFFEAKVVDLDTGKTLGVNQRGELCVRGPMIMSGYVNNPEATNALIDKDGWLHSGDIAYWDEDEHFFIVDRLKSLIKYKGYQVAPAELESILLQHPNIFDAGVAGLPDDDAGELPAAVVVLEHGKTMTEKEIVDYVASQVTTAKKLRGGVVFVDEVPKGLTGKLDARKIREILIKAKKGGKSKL
A549 tox-2: Nrf2 qHTS screen for inhibitors: A549 ARE-Fluc Cytotoxicity Counterscreen for Hit Validation. shares compounds with Nrf2 inh. 1,400 tested, 2% active. AID 720523, 2013. Potency, µM (top dose mostly 46.1 µM), for inactives: at the top dose activity change, negative = cytotoxicity, hits mostly inhibitors. A549 ARE-Fluc cells, cytotoxicity counterscreen;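 also: potency is read from the fitted curve at half-maximal effect; cells exposed to compounds for 18 to 24 hours; % is scaled to controls: 0 for no effect and ±100 for the full control effect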
Nrf2 ARE inh: Nrf2 qHTS screen for inhibitors: Nrf2 A549 ARE-Fluc Confirmation Assay for Hit Validation | shares compounds with Nrf2 inh | A549 ARE-firefly luciferase reporter, luminescence | Potency, µM (highest dose often 46.1 µM), for inactives: at the top dose activity change, negative = inhibition, actives largely listed as inhibitors | 1,400 tested, 74% active; also: potency is read from the fitted curve at half-maximal effect; % is scaled to controls: 0 for no effect and ±100 for the full control effect; nearly all actives have a fitted effect of over 65% in size
The depositor's hits bear a star; ? = inconclusive; · = no result given; [ ] = another dose, or the depositor's remark. Calls follow the shape of the dose curve; as a rule, active = well fitted curve in the direction sought with a large enough effect; inconclusive = small, poorly fitted or top-dose-only effect, or another doubt; inactive = no such curve, though single readings can be large; an effect the other way counts as inactive or inconclusive.

SMILES	Nrf2 activator	miR-21 act	Nrf2 inh	Mito fusion yeast	A549 tox-1	FLuc enzyme inh	A549 tox-2	Nrf2 ARE inh
C[C@H]1C[C@H]2[C@@H]3CCC4=CC(=O)C=C[C@]4(C)[C@@]3(F)[C@@H](O)C[C@]2(C)[C@@]1(O)C(=O)CO	-1%	·	0.016µM*	·	-12%	-1%	-8%	0.0052µM*
CC1CN(S(=O)(=O)c2cc(C(=O)NCCC3=CCCCC3)ccc2Cl)CC(C)O1 (stereo unspecified)	3%	·	8.2µM*	7%	-19%	?	-15%	5.8µM*
CC1CCCN(S(=O)(=O)c2cc(C(=O)NCCc3ccc(S(N)(=O)=O)cc3)ccc2Cl)C1 (stereo unspecified)	0%	·	4.1µM*	·	?	1%	-26%	12µM*
Cc1ccc(-c2[nH]ncc2CNC(C)c2ccccc2)cc1 (stereo unspecified)	·	·	15%	·	11%	·	·	·
CN(Cc1ccc(Cl)cc1)C(=O)c1ccc(S(=O)(=O)NCc2ccco2)cc1	0%	·	9.2µM*	5%	-12%	0%	0%	7%
CCOc1ccccc1NC(=O)N1CCN(Cc2nc3ccc(C)cc3o2)CC1	1%	3%	·	·	3%	·	·	·
Cc1ccc(N(C)C(=O)N2CCN(S(=O)(=O)c3ccc(C)cc3)CC2)cc1	4%	-20%	-25%	6%	-2%	·	·	·
C=CCn1c(SCC#N)nc2ccc(Cl)cc2c1=O	·	·	-17%	·	0%	·	·	·
CCCC1OC2CC3C4CCC5=CC(=O)C=CC5(C)C4C(O)CC3(C)C2(C(=O)O)O1 (stereo unspecified)	0%	-27%	0.46µM*	1%	-15%	-3%	-15%	1.3µM*
O=S(=O)(c1ccc2c(c1)OCCO2)N1CCN(S(=O)(=O)c2ccccc2Cl)CC1	·	·	16%	·	4%	·	·	·
COc1ccc2c(Sc3ccccc3)c(C(=O)NCc3cccc(OC)c3OC)[nH]c2c1	3%	15%	9.2µM*	·	-3%	-9%	-8%	-1%
O=C(CCC(=O)OCC(F)(F)C(F)F)Nc1ccc(Cl)cc1	0%	-4%	1%	0%	·	·	·	·
N#Cc1ccc(N2CCN(c3ccc(F)cc3)CC2)cc1	0%	-21%	?	4%	1%	3%	2%	9%
O=C1N=C(N2CCC(Cc3ccccc3)CC2)S/C1=C/c1cn[nH]c1-c1ccccc1	0%	5%	?	-1%	-15%	-1%	-6%	?
Cc1cc(C)n(S(=O)(=O)/C=C/c2ccccc2)n1	3.2µM*	?	9.2µM*	-8%	?	2%	-15%	-8%
COc1cc(CNCCCO)ccc1OCC(=O)NC(C)(C)C	0%	0%	3%	11%	4%	·	·	·
CCOC(=O)[C@H]1[C@H]2COc3ccc(Cl)cc3[C@@H]2N2C(=O)c3ccc(C)cc3NC(=O)[C@@]12C	0%	·	16%	?	-10%	·	·	·
